# Laboratory results taken from the supplement of paper PMC10849652.
# About 8,800 targets were measured; listed, in parts, are those with a hit and a random draw of the rest. About 0.5% of all pairs of compound and target were hits. Values without a mark were called inactive.
# Tests used:
# Test in all cases: log2 fold change, soluble protein after heating vs DMSO (PISA); higher = thermal stabilisation; K562 lysate, 10 uM; active = over 0.2 and 3.5 SD of the protein, either way, in both replicates (recomputed)
# ibrutinib = compound: C=CC(=O)N1CCC[C@@H](n2nc(-c3ccc(Oc4ccccc4)cc3)c3c(N)ncnc32)C1 [ibrutinib]
# Method in brief: (§1)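 A 30 min treatment with 10 μM compound was applied to crude K562 extract at 1 mg/mL protein in PBS pH 7.4 with 1 mM MgCl2. Heating for 3 min spanned 48°C-58°C, after which aliquots were pooled, adjusted to 0.5% NP-40 at 4°C and spun at 21,000xg for 90 min. TMTpro 16plex LC-MS/MS of the supernatant, with channel sums equalised, gave values recorded as log-two fold change in thermal stability against solvent controls, from duplicates.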
# [1] = compound: CC(=O)c1cnc2ccc(-c3cc(Cl)c(O)c(Cl)c3)nc2c1N[C@H]1CC[C@H](CN(C)C)CC1
# Method in brief: as §1
# ralimetinib = compound: CC(C)(C)Cn1c(N)nc2ccc(-c3[nH]c(C(C)(C)C)nc3-c3ccc(F)cc3)nc21 [ralimetinib]
# Method in brief: as §1
# [2] = compound: CC(C)(O)CC(=O)NCCn1ccc2ncnc(Nc3ccc(Oc4cccc(C(F)(F)F)c4)c(Cl)c3)c21
# Method in brief: as §1
# [3] = compound: CC(C)C1=C2N=C(C=C(N2N=C1)NCC3=CC=CC=C3)NCCCCCCN
# Method in brief: as §1
# [4] = compound: CC1=C(C(CC(=O)N1)C2=CC=C(C=C2)C(F)(F)F)C(=O)NC3=C(C=C4C(=C3)C=NN4)F
# Method in brief: as §1
# [5] = compound: CC1=C(C2=C(C=C1)C(=O)C3=CC=CC=C3N2CCCN)C
# Method in brief: as §1
# [6] = compound: CC1=C(C=C(C=C1)NC(=O)C2=CC(=CC=C2)C(C)(C)C#N)NC3=CC4=C(C=C3)N=CN(C4=O)C
# Method in brief: as §1
# [7] = compound: CC1=C(C=C(C=C1)NC(=O)C2=CC(=CC=C2)N(C)C)NC(=O)C3=CC=C(C=C3)O
# Method in brief: as §1
# [8] = compound: CC1=CC=C(C=C1)SC2=C3C=C(SC3=CN=C2)C(=O)N
# Method in brief: as §1
# vemurafenib = compound: CCCS(=O)(=O)Nc1ccc(F)c(C(=O)c2c[nH]c3ncc(-c4ccc(Cl)cc4)cc23)c1F [vemurafenib]
# Method in brief: as §1
# [9] = compound: CCCS(=O)(=O)Nc1ccc(F)c(C(=O)c2c[nH]c3ncc(Cl)cc23)c1F
# Method in brief: as §1
# barasertib = compound: CCN(CCCOc1ccc2c(Nc3cc(CC(=O)Nc4cccc(F)c4)[nH]n3)ncnc2c1)CCOP(=O)(O)O [barasertib]
# Method in brief: as §1
# [10] = compound: CC[C@@H]1C(=O)N(C)c2cnc(Nc3ccc(C(=O)NC4CCN(C)CC4)cc3OC)nc2N1C1CCCC1
# Method in brief: as §1
# volasertib = compound: CC[C@@H]1C(=O)N(C)c2cnc(Nc3ccc(C(=O)N[C@H]4CC[C@H](N5CCN(CC6CC6)CC5)CC4)cc3OC)nc2N1C(C)C [volasertib]
# Method in brief: as §1
# [11] = compound: CCn1c(C(=O)N(C2CC2)C2CC2)cc2c3c(ncn3C)c(Nc3cc(C)n(C)n3)nc21
# Method in brief: as §1
# [12] = compound: CCn1cc(-c2ccnc3[nH]c(-c4cccc(CN(C)C)c4)cc23)c(-c2ccc(NC(=O)N(C)C)cc2)n1
# Method in brief: as §1
# [13] = compound: CN1CCC(CNc2ccc3ncc(-c4cccc(OC(F)(F)F)c4)n3n2)CC1
# Method in brief: as §1
# saracatinib = compound: CN1CCN(CCOc2cc(OC3CCOCC3)c3c(Nc4c(Cl)ccc5c4OCO5)ncnc3c2)CC1 [saracatinib]
# Method in brief: as §1
# sotrastaurin = compound: CN1CCN(c2nc(C3=C(c4c[nH]c5ccccc45)C(=O)NC3=O)c3ccccc3n2)CC1 [sotrastaurin]
# Method in brief: as §1
# UniProt Q04726, sequence (Q04726 whole entry, looked up): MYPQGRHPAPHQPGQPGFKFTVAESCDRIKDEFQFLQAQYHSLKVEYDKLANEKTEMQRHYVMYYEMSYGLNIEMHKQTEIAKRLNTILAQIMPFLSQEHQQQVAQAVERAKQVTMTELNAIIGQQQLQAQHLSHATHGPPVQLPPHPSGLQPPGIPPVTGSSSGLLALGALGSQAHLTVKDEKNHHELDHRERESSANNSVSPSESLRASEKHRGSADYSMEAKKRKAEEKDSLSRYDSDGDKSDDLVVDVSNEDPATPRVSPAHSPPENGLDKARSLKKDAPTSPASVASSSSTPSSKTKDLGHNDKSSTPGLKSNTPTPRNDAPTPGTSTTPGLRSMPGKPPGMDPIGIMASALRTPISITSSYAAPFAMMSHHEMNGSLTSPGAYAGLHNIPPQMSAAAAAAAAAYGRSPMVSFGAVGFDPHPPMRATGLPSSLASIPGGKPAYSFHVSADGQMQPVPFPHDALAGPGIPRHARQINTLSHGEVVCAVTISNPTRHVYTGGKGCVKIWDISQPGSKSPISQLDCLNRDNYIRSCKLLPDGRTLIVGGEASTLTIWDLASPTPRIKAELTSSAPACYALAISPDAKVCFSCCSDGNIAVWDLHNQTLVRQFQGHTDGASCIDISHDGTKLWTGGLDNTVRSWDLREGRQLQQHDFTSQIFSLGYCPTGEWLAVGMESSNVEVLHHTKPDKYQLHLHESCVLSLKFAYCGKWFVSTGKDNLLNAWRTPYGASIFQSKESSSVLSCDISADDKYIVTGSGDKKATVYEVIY
# UniProt Q9UGU0, sequence (Q9UGU0 whole entry, looked up): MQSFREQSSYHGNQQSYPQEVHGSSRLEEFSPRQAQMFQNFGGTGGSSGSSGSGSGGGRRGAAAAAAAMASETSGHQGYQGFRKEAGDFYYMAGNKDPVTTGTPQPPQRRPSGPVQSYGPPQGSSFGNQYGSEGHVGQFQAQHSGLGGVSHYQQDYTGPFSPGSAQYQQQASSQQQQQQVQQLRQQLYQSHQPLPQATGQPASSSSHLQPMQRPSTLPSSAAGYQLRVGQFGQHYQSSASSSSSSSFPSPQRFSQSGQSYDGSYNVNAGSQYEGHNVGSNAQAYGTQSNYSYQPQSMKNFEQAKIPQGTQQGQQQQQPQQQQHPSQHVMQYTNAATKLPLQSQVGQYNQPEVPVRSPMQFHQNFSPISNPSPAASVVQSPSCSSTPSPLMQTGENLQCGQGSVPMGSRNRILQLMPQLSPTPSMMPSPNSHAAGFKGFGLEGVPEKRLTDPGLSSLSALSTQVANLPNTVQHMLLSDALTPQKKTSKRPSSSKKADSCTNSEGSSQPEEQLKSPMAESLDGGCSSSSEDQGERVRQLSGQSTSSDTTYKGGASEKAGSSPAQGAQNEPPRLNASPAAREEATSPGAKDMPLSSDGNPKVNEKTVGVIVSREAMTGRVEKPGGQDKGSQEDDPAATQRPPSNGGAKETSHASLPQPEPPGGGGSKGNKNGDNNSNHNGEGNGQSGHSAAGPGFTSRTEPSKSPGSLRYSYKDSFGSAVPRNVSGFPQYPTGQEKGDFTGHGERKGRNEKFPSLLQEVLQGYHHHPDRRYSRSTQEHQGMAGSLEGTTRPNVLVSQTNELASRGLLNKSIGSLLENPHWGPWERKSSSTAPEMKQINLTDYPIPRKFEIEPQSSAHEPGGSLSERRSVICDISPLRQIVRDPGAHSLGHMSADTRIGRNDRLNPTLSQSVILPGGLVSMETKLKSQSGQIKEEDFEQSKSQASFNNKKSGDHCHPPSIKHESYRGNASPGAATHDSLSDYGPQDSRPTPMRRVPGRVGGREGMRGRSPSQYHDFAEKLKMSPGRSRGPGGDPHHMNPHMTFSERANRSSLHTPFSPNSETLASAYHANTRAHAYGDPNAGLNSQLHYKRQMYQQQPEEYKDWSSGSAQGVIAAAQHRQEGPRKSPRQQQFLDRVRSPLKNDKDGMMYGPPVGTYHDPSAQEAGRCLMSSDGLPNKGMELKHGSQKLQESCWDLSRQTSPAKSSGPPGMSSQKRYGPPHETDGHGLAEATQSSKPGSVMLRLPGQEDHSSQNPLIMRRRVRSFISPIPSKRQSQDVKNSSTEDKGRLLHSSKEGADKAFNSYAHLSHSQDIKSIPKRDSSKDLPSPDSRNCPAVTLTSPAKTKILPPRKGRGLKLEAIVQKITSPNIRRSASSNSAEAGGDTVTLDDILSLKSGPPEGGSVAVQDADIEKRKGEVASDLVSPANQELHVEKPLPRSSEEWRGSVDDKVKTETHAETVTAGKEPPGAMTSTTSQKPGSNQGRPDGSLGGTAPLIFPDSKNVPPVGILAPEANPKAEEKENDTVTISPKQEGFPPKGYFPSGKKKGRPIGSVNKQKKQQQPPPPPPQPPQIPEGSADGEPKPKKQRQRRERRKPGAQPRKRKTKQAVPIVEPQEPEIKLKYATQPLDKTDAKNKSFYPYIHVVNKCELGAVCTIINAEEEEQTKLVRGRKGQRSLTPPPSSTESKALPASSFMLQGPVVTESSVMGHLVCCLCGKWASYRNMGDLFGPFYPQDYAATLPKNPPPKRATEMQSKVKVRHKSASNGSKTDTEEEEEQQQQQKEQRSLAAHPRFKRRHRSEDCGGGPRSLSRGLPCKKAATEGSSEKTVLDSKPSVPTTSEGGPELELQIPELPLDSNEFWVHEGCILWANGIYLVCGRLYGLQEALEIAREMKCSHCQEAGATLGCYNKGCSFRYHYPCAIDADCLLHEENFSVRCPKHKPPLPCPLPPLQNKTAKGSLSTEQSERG
# UniProt Q07157, sequence (Q07157 whole entry, looked up): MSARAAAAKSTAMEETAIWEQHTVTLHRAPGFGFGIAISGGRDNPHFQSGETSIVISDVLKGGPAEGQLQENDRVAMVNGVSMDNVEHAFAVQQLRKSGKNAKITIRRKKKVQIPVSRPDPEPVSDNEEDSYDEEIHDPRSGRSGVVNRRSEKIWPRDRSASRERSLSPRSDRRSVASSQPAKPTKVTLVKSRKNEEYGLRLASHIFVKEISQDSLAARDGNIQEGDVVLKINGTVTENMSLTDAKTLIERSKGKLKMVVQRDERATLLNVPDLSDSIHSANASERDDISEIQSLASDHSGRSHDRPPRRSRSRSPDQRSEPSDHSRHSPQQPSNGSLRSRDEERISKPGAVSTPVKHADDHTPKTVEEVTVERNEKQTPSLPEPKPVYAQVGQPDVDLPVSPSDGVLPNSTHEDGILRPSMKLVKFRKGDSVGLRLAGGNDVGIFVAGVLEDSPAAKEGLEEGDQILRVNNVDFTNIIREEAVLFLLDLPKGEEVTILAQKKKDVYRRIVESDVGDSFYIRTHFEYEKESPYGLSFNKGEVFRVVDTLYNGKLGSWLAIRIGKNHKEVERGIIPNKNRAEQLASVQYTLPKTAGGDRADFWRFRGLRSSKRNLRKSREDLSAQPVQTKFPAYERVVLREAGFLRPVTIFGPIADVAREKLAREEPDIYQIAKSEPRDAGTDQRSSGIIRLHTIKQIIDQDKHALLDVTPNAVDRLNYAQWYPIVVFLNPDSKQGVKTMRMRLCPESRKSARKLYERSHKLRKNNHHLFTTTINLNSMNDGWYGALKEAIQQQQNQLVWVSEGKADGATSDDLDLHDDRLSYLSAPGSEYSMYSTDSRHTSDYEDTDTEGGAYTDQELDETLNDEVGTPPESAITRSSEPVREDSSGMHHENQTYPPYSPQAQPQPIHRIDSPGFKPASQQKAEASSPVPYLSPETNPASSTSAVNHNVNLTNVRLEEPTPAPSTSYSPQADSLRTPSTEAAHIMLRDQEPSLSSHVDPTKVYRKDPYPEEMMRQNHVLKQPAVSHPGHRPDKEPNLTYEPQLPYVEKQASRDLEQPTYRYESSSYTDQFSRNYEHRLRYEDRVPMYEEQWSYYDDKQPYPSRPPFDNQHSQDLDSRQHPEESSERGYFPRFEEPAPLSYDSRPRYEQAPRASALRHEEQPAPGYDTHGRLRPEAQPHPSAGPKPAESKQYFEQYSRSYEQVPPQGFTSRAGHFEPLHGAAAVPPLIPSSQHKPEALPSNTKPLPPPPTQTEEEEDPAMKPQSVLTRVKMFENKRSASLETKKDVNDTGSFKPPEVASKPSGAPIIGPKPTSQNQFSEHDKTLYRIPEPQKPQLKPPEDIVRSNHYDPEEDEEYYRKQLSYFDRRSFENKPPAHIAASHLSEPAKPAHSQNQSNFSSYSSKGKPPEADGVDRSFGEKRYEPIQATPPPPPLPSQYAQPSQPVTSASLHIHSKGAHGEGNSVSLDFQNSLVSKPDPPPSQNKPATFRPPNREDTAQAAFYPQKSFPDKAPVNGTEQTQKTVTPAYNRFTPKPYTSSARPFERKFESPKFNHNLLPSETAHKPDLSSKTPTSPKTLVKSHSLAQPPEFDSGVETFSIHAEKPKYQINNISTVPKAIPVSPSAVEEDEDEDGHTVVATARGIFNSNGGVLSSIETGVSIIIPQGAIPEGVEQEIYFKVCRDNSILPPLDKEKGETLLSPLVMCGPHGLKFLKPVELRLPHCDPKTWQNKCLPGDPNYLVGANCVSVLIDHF
# UniProt Q8NG68, sequence (Q8NG68 whole entry, looked up): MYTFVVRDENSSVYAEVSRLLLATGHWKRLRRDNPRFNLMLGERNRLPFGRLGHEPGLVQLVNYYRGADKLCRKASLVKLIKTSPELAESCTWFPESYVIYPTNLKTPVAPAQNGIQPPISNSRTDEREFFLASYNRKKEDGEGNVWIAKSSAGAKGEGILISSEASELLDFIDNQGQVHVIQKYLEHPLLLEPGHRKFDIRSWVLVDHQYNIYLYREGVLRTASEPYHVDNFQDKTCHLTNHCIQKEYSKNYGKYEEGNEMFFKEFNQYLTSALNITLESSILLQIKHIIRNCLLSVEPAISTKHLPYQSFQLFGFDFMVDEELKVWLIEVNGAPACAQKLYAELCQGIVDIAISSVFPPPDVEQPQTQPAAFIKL
# UniProt P62328, sequence (P62328 whole entry, looked up): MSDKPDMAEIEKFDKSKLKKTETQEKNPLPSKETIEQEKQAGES
# UniProt Q9P0S9, sequence (Q9P0S9 whole entry, looked up): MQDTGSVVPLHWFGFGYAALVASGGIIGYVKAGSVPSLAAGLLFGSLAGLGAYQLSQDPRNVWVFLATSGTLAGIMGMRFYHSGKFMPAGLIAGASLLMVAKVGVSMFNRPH
Target,log2 fold change (ibrutinib),log2 fold change [1],log2 fold change (ralimetinib),log2 fold change [2],log2 fold change [3],log2 fold change [4],log2 fold change [5],log2 fold change [6],log2 fold change [7],log2 fold change [8],log2 fold change (vemurafenib),log2 fold change [9],log2 fold change (barasertib),log2 fold change [10],log2 fold change (volasertib),log2 fold change [11],log2 fold change [12],log2 fold change [13],log2 fold change (saracatinib),log2 fold change (sotrastaurin)
TTL (UniProt Q8NG68),0.014,0.101,-0.029,0.037,0.018,0.016,-0.065,0.063,0.063,-0.074,-0.066,0.053,0,-0.231,-0.116,0.021,0.009,-0.044,-0.068,0.078
UCHL5 (UniProt Q5LJA9),0.009,0.078,-0.007,-0.113,0.044,–,0,0.012,0.035,0.01,-0.021,-0.061,-0.01,-0.103,0.03,-0.108,0.019,0,0.023,0.007
UBL5 (UniProt Q9BZL1),0.052,–,-0.029,0.04,-0.003,-0.056,0.032,0.038,0.037,–,0.014,–,0.036,-0.015,–,-0.028,-0.126,0.097,-0.007,-0.186
TMEM70 (UniProt Q9BUB7),0.001,-0.026,0.012,-0.063,-0.002,-0.01,0.01,0.103,0.058,0.003,-0.016,0.029,0.063,-0.072,-0.004,-0.027,-0.378 (active),0.027,0.023,0.122
TUBAL3 (UniProt A6NHL2),0.002,-0.071,0.056,-0.145,0.116,-0.009,-0.008,–,-0.119,0.025,0.084,-0.024,-0.011,-0.122,0.041,-0.196,-0.413,0.284,0.001,–
TFPT (UniProt P0C1Z6),0.046,0.1,–,–,-0.053,–,-0.145,–,–,-0.06,–,-0.019,0.148,–,0.015,–,–,–,0.005,–
TFAP4 (UniProt Q01664),0.057,0.141,0.004,-0.26,-0.109,0.046,–,0.058,0.038,0.07,0.105,0.021,0.072,0.131,-0.112,0.129,0.597,-0.189,–,0.007
TK1 (UniProt K7ERV3),0.175,–,-0.018,-0.061,-0.114,-0.013,-0.023,0.032,-0.028,–,-0.001,–,0.072,-0.105,–,0.049,-0.102,0.068,0.089,-0.147
TJP1 isoform 2 (UniProt Q07157),0.019,-0.001,-0.007,-0.041,0.036,0.002,-0.025,0.015,0.016,-0.014,0.023,0,-0.003,0.064,-0.01,-0.045,-0.046,0.057,0.014,0.014
TENM4 (UniProt Q6N022),-0.043,0.035,–,–,–,–,–,0.162,–,-0.109,–,-0.205,0.104,–,-0.069,–,0.534 (active),-0.257,–,0
TMEM14C (UniProt Q9P0S9),0.04,0.085,0.129,-0.077,-0.135,-0.047,-0.146,0.048,0.007,0.152,0.027,0.087,-0.038,0.129,0.045,-0.053,–,–,-0.088,0.06
TUBB4A (UniProt P04350),0.007,-0.018,0.074,0.039,0.088,0.009,-0.086,-0.085,-0.015,-0.068,–,0.036,-0.006,0.045,0.104,0.02,-0.09,0,-0.033,-0.007
TCF20 (UniProt Q9UGU0),-0.025,0.128,–,–,-0.317,–,-0.212,-0.004,–,-0.166,–,-0.106,0.084,–,0.006,–,-0.02,-0.031,0.038,0.086
TUBGCP5 (UniProt Q96RT8),0.036,0.363,0.038,0.026,–,0.009,0.001,-0.007,-0.049,-0.118,-0.023,-0.351,-0.057,-0.204,0,0.004,-0.06,0.088,-0.075,0.033
TLE3 isoform 5 (UniProt Q04726),0.045,-0.022,-0.027,-0.077,-0.061,0.138,-0.053,0.093,0.018,-0.035,–,0.037,-0.176,0.026,-0.025,0.034,0.101,0.178,0.049,0.015
TMSB4X (UniProt P62328),0.519,-0.03,0,-0.072,0.033,0.122,–,-0.025,0.075,-0.064,–,-0.068,0.056,0.084,0.104,-0.187,-0.191,0.371,–,0.205
TUBB6 (UniProt K7ES63),-0.005,0.076,0.094,-0.07,0.132,-0.061,–,-0.005,0.027,-0.098,0.072,-0.027,-0.012,-0.096,-0.064,0.018,-0.06,0.23,–,0.036
THAP9 (UniProt Q9H5L6),0.038,-0.061,-0.168,-0.332,–,–,-0.199,0.234,0.017,-0.087,0.199,0.07,0.117,0.309,0.088,-0.401,-0.66 (active),0.151,0,0.076
UBXN2B (UniProt Q14CS0),0.108,0.19,0.087,-0.075,0.002,-0.189,-0.192,–,0.022,-0.011,0.148,0.049,0.147,0.065,-0.066,-0.035,-0.142,0.074,-0.068,–
